In PubChem BioAssay (NCI):
Where “and” joins values, the source holds several entries; their conditions need not be identical. Equal entries are not always repeated. The panel holds about 79,000 compounds, 15% with a hit somewhere; the sample as a whole holds those more often. Calls of active or inactive are those of the source. Rule as the data show it: active = growth inhibition above about 70%; inactive = the rest.

Tests used:
[1] = NCI Yeast Anticancer Drug Screen. Data for the rad50 strain (AID 155);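 also: 0% = growth of vehicle-only cultures of the same strain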; details: S. cerevisiae rad50 strain growth inhibition, stronger effect = higher value
How it was run: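 Readout: growth inhibition relative to vehicle-treated cultures. Compound exposure was carried out in a genetically defined yeast strain deficient in DNA damage repair.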

[2] = NCI Yeast Anticancer Drug Screen. Data for the sgs1 mgt1 strain (AID 161);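 also: 0% = growth of cultures given vehicle only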; details: S. cerevisiae sgs1 mgt1 strain, stronger effect = higher value
How it was run: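 Inhibition of yeast growth, normalised to vehicle-treated controls, is reported for a strain bearing genetic alterations in DNA damage repair.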

[3] = NCI Yeast Anticancer Drug Screen. Data for the cln2 rad14 strain (AID 165);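 also: 0% = growth equal to vehicle treated cultures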; details: S. cerevisiae cln2 rad14 strain, stronger effect = higher value
How it was run: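 cln2 rad14 yeast strain; compound exposure; growth inhibition read vs vehicle controls.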

[4] = NCI Yeast Anticancer Drug Screen. Data for the bub3 strain (AID 167); details: S. cerevisiae bub3 mutant strain, stronger effect = higher value
How it was run: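 Readout: yeast growth inhibition, expressed relative to vehicle-only wells. The test organism is a mutant strain from a panel with lesions in DNA repair or checkpoint genes.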

[5] = NCI Yeast Anticancer Drug Screen. Data for the mlh1 rad18 strain (AID 175); details: S. cerevisiae mlh1 rad18 strain growth inhibition, stronger effect = higher value
How it was run: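 Yeast w/ defined DNA-repair lesions; compound exposure; growth vs vehicle controls → % inhibition.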

[6] = NCI Yeast Anticancer Drug Screen. Data for the mec2-1 strain (AID 157); details: S. cerevisiae mec2-1 strain, stronger effect = higher value
How it was run: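 Yeast mec2-1 mutant treated with compound. Readout: growth inhibition vs vehicle controls.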

[7] = at 5.0 µM (retest, dose inferred, filed as 0.5)
[8] = at 50.0 µM (retest, dose inferred, filed as 5.0)

Measured: growth inhibition

Cc1ccc(C(=O)C(CN(C)C)CN(C)C)cc1C
inactive: [1]; [7] 29% | [2]; [7] 9% | [3]; [7] 24% | [3]; [8] 51% | [3]; at 50.0 µM 58.1% | [4]; [7] 20% | [5]; [7] 14%
active: [1]; [8] 83% | [1]; at 50.0 µM 87.6% | [2]; [8] 88% | [2]; at 50.0 µM 90.1% | [4]; [8] 94% | [4]; at 50.0 µM 87.5% | [5]; [8] 91% | [5]; at 50.0 µM 87.8%

c1ccc(Nc2nnc3nc(-c4ccccc4)c(-c4ccccc4)nn23)cc1
inactive: [1]; [7] 12% | [1]; [8] 60% | [1]; at 50.0 µM 65.2% | [6]; [7] 12% | [6]; at 50.0 µM 55.1% | [3]; [7] -1% | [3]; [8] 41% | [3]; at 50.0 µM 33% | [4]; [7] 6% | [4]; [8] 39% | [4]; at 50.0 µM 36.1% | [5]; [7] 5%
active: [6]; [8] 82% | [5]; [8] 84% | [5]; at 50.0 µM 70.1%

OCC(O)C(O)C(O)CO (stereo not drawn)
inactive: [1]; at 50.0 µM -5.35% and 10.4% and 7.75% | [6]; at 50.0 µM -8.1% and 4.3% and 14% | [2]; at 50.0 µM -16% and 7.05% and 14.4% | [3]; at 50.0 µM 4.25% and 2.85% and 13.9% | [4]; at 50.0 µM -45.7% and -5.45% and 0.05% | [5]; at 50.0 µM -8.35% and -4.45% and 10%

O=C(CC(C(=O)O)C(c1ccccc1)[N+](=O)[O-])c1ccccc1 (stereo not drawn)
inactive: [1]; at 50.0 µM -4.1% and 6.9% and 6.55% | [6]; at 50.0 µM -5.4% and -10.8% and 16.7% | [2]; at 50.0 µM 4.4% and 6.3% and -17.4% | [3]; at 50.0 µM -67.8% and 15.6% and -18.9% | [4]; at 50.0 µM -9.65% and 9.1% and 5.6% | [5]; at 50.0 µM -2.55% and 22.1% and 32.6%

CC(=O)Nc1ccc(/C=N\NC(=O)c2ccco2)cc1
inactive: [6]; [7] -10% | [6]; [8] -7% | [6]; at 50.0 µM -2.6% | [2]; [7] -4% | [2]; [8] 5% | [2]; at 50.0 µM -1.1% | [3]; [7] -13% | [3]; [8] 1% | [3]; at 50.0 µM -3.1% | [4]; [7] -8% | [4]; [8] -12% | [4]; at 50.0 µM -8.45% | [5]; [7] -2% | [5]; [8] -12% | [5]; at 50.0 µM 0.4%

C=C(CN(C)C)C(=O)c1ccccc1
active: [4]; at 50.0 µM 77.7% | [5]; at 50.0 µM 74.8%
inactive: [6]; [7] 8% | [6]; [8] 41% | [6]; at 50.0 µM 65% | [2]; [7] 8% | [2]; [8] 17% | [2]; at 50.0 µM 56% | [3]; [7] -26% | [3]; [8] 12% | [3]; at 50.0 µM 9.55% | [4]; [7] -20% | [4]; [8] 19% | [5]; [7] -4% | [5]; [8] 17%

OCC(O)C(O)C(O)C(O)C(O)CO (stereo not drawn)
inactive: [1]; at 50.0 µM 1% and 8% and 21.3% | [6]; at 50.0 µM 0.1% and 6.15% and -9.7% | [2]; at 50.0 µM 16.6% and 21.1% and 25.2% | [3]; at 50.0 µM -45.4% and -8.8% and -1.35% | [4]; at 50.0 µM 17.6% and -3.1% and 37.1% | [5]; at 50.0 µM 10.2% and 22.1% and 10.4%

CCc1ccc(C(=O)O)cc1
active: [3]; at 50.0 µM 76.7%
inactive: [6]; [7] -2% | [6]; [8] -2% | [6]; at 50.0 µM -11.9% | [2]; [7] -1% | [2]; [8] 0% | [2]; at 50.0 µM -1.1% | [3]; [7] -5% | [3]; [8] -17% | [4]; [7] -6% | [4]; [8] 2% | [4]; at 50.0 µM -15.2% | [5]; [7] -5% | [5]; [8] -3% | [5]; at 50.0 µM 10%
